About 160 (0.044%) of roughly 360,000 compounds were called active. Only a selection was taken, and actives are over-represented in it overall. Values without a mark were called inactive. Cut-off read from the data, not from the text of the source: active = survival enhancement above about 18%; inactive = the rest.

The experiment in a line: enhancers of single-cell hiPSC survival, primary screen, ATPlite luminescence (AID 602274).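 Note: cells exposed to compounds for 16 hours before the ATP read.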 The settings on record: at 20 µM, active compounds read high, 100% = ROCK inhibitor wells, 0% = DMSO. For orientation: In ATP-based viability assays light output follows the ATP content of the culture.
With `CCCS(=O)(=O)Nc1c(C(=O)O)[nH]c2ccccc12`, the survival enhancement was 0.3%. Turning to `CCn1c2c(c3ccc(OC)cc31)CCCC2=O`, the survival enhancement was 0.7%.

As to `CNC(=O)NC(=O)C(OC(=O)c1cccc(S(=O)(=O)N2CCCCC2)c1)c1ccccc1` (centres undefined), the survival enhancement is 0.1%. Take `COc1ccc(C(=O)CSc2nnc(NC(=O)C3CC(=O)N(c4cccc(OC)c4)C3)s2)cc1` (centres undefined): the survival enhancement was 0.9%. Take `C[C@H](CO)N1C[C@H](C)[C@@H](CN(C)C(=O)C2CCCCC2)OCc2cnnn2CCCC1=O`: the survival enhancement is 5.1%. The same measure for `COC(=O)C1=C(Nc2ccc(C)cc2)C=C(C)C(C(=O)OC)C1c1ccc(F)cc1` (centres undefined): -0.6%; for `CCNC(=O)c1c(O)c2cccc3c2n(c1=O)CC3`: 8.3%. Under `CC(C)C[C@H](NC(=O)C1CCC(CNC(=O)[C@@H]2CCCN2C(=O)OC(C)(C)C)CC1)C(=O)O` (some centres undefined) stands 0.8%. Take `CC(C)CN(CC(C)C)CC(O)CN(c1ccccc1)S(=O)(=O)c1ccccc1[N+](=O)[O-]` (centres undefined): the survival enhancement is -0.3%. The same measure for `Cc1cc(=O)n2nc(N3CCCC(C(=O)NCCC4=CCCCC4)C3)sc2n1` (centres undefined): 1.7%; for `C[C@H]1CN([C@@H](C)CO)C(=O)c2cc(Br)cnc2O[C@H]1CN(C)S(=O)(=O)c1cccs1`: 3.8%; for `Cc1nc(CNS(=O)(=O)c2ccc(Oc3ccccc3)cc2)cs1`: -0.6%. `COC(=O)C1NN=C(C(=O)c2ccc(Br)cc2)C1c1cccc(Br)c1` (centres undefined): the survival enhancement was 2.6%.

For the compound `CCc1nc2ccccc2n(CCOCCOCCn2c(=O)c(CC)nc3ccccc32)c1=O`, the survival enhancement is 2.6%. Under `CCOc1ccc(OCC)c(-c2c(=O)n(OCc3ccc(Cl)cc3)c3ccccc3[n+]2[O-])c1` stands 0%; under `COC(=O)c1ccc(CN2CCCC(C(=O)Nc3cccc(-n4cnnn4)c3)C2)cc1` (centres undefined), 0.6%.

Turning to `CCC(=NC1CC(C)(C)NC(C)(C)C1)C1=C(O)CC(C)(C)CC1=O`, the survival enhancement was -1.8%.

`C=CCn1nc(-c2ccccc2)c2c(C)onc2c1=O`: the survival enhancement is 0.6%. The same measure for `COc1ccc(OC)c(CCNC(=O)CCn2ccc3cc(S(=O)(=O)N4CCCC4)ccc32)c1`: -0.3%; for `COC(=O)C1=NNC2(c3ccc(C)cc3)C(=O)N(c3cccc(C)c3C)C(=O)C12` (centres undefined): 1.4%.

On to `O=C(CCc1[nH]c2ccccc2c1Sc1ccccc1)N(CCO)CCO`, for which the survival enhancement is -1%. The same measure for `NNC(=O)c1cnn(-c2ccccc2)c1C(F)(F)F`: -0.5%. The same measure for `COC(=O)C(C)Sc1ccc2nnc(-c3cccc(F)c3)n2n1` (centres undefined): 1.5%; for `CCC1CCCCN1CCNS(=O)(=O)c1ccc2c(c1)CCN2C(C)=O` (centres undefined): -1.5%; for `COc1ccccc1NC(=O)N1CCCC1C(=O)NCc1cccs1` (centres undefined): -0.5%. Under `O=C(NCC(c1ccco1)N1CCc2ccccc2C1)c1ccccc1Cl` (centres undefined) stands -0.3%. Turning to `CCN(CC)c1ccc(C(=O)c2cnc(/N=C/N(C)C)s2)cc1`, the survival enhancement is -0.3%. The same measure for `CCCCN1C(=O)CC(N2CCOCC2)C1=O` (centres undefined): 1.8%; for `O=C(CNCCC1=CCCCC1)Nc1ccccc1N1CCCCCC1`: -0.7%; for `Cc1ccc(CCN2CC(C(=O)NCCc3ccccc3)CC2=O)cc1` (centres undefined): 0.1%. Under `COc1ccc(Cl)cc1NC(=O)[C@@H]1CCCN1C(=O)c1cccs1` stands 1.2%; under `COC(=O)CCSc1nccn1Cc1ccccc1`, 0.7%. Under `CCOc1cc(/C=C/C(=O)OCC(=O)NCCN2C(=O)CSC2=O)ccc1OCC(C)C` stands 3%; under `Cc1cc2cc3c(cc2nc1SCC(=O)Nc1c(C)cccc1C)CCC3`, -1.9%; under `CC(C)CCN1CCN(C/C=C/c2ccco2)CC1CCO` (centres undefined), -0.4%.

Consider `CCOC(=O)C1=CCC2C(=O)N(Cc3ccccc3)C(=O)C12` (centres undefined), for which the survival enhancement is -0.2%.

Regarding `O=C(CN1C(=O)c2cccnc2Oc2ccc(Cl)cc21)Nc1ccc(F)cc1`, the survival enhancement is -2%. Under `CN(Cc1ccc(F)cc1)C(=O)COc1ccc2ccccc2c1` stands -0.4%; under `CC[C@H]1OC(=O)[C@H](C)[C@@H](O[C@H]2C[C@@](C)(OC)[C@@H](O)[C@H](C)O2)[C@H](C)[C@@H](O[C@@H]2O[C@H](C)C[C@H](N(C)C)[C@H]2O)[C@](C)(O)C[C@@H](C)[C@@H]2N[C@@H](COCCOC)O[C@H]([C@H]2C)[C@]1(C)O`, 1.7%. The same measure for `COc1ccc(S(=O)(=O)N(CCCN2CCCC2=O)Cc2cc3c(C)ccc(C)c3[nH]c2=O)cc1`: -2.2%; for `O=C1CCC[C@@H]2CC(N3CCCCC3)C[C@@H]3CCN1[C@H]23` (some centres undefined): -1.2%. Under `O=[n+]1c2c(n([O-])c3cc(Br)ccc31)CCC2` stands 3.1%.

Turning to `CCOc1ncccc1C(=O)Nc1ccc2c(c1)OCCO2`, the survival enhancement is 0.1%. Under `COc1cccc(OC)c1C(=O)Nc1ccc(Cc2ccncc2)cc1` stands 0.6%; under `O=C(Nc1nc(-c2ccncc2)cs1)C1COc2ccccc2O1` (centres undefined), 103% (active). Regarding `COc1ccc2c(c1)cc1n2CCN=C1NN`, the survival enhancement is 3%. Regarding `CCc1nnc(NC(=O)C2CC(=O)N(c3ccc4c(c3)OCCO4)C2)s1` (centres undefined), the survival enhancement was -0.7%. The same measure for `C[C@H](NC(=O)C1CC(=O)N(c2ccc3c(c2)OCCO3)C1)C(=O)N1CCC(C(=O)O)CC1` (some centres undefined): -0.4%; for `C/C(=N\NS(=O)(=O)c1ccccc1)c1c(O)cc(C)oc1=O`: -0.4%. Under `O=C(Nc1cccc2cccnc12)c1ccc2sc([C@H]3C[C@H](O)[C@@H](CO)O3)nc2c1` stands -1.8%; under `O=C(Nc1ccccc1N1CCCC1)c1ccc(F)c(S(=O)(=O)N2CCOCC2)c1`, -0.3%. Under `COc1ccc(C(=O)NNC(=O)c2cnccn2)cc1[N+](=O)[O-]` stands -1.9%. As for `O=C(CS(=O)(=O)c1cn(Cc2ccc(Cl)cc2)c2ccccc12)N1CCOCC1`, the survival enhancement was 0.6%. Under `COc1ccc2c(c1)c(=O)c(C(=O)c1ccc(Cl)cc1)cn2CC(=O)Nc1ccc(F)cc1` stands 35.8% (active).

(Values after PubChem BioAssay AID602274 (Sanford-Burnham Center for Chemical Genomics, 2012).)
